Inconclusive results are not listed. Activity calls are given as the source filed them. Unless noted, calls follow the shape of the dose curve; as a rule, active = well fitted curve in the direction sought with a large enough effect; inconclusive = small, poorly fitted or top-dose-only effect, or another doubt; inactive = no such curve, though single readings can be large; an effect the other way counts as inactive or inconclusive.
Experiments:
WaGa = test: qHTS assay to identify novel small-molecules to repurpose for Merkel cell carcinoma treatment (AID 1296009); settings: MCC and control cell lines, CellTiter-Glo viability, 72 h; series mostly up to 46 µM; also: nearly all actives have a fitted effect of over 60% in size; also: potency is read from the fitted curve at half-maximal effect; as to activity change, negative = cytotoxicity: % is scaled to controls: 0 for no effect and ±100 for the full control effect
Summary of the method: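 72 hr, 37 degree celsius; NPC 8-pt / MIPE 11-pt dose response; compound pinned in DMSO; CellTiter-Glo, 10 min RT, luminescence; normalized to no-cell and DMSO controls.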

C33A = test: Primary qHTS to identify gynecologic anti-cancer compounds using libraries of approved drugs and bioactive compounds (AID 1345084); settings: Gynecologic cancer cell panel viability, ATPlite luminescence, 48 h; series mostly up to 57.5 µM; also: nearly all actives have a fitted effect of over 55% in size; also: potency is read from the fitted curve at half-maximal effect; as to activity change, negative = cytotoxicity: % is scaled to controls: 0 for no effect and ±100 for the full control effect
Summary of the method: (§1)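 ATP-based viability (ATPlite), 1,000 cells/well, 16 h pre-incubation, 48 h compound at 37 C, 5% CO2, 15 min RT before read.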

CASKI = test: as above; settings: Gynecologic cancer cell panel viability, ATPlite luminescence, 48 h; series mostly up to 57.5 µM
Summary of the method: as §1

Es-2 = test: as above; settings: Gynecologic cancer cell panel viability, ATPlite luminescence, 48 h; series mostly up to 57.5 µM
Summary of the method: as §1

HeLa = test: as above; settings: Gynecologic cancer cell panel viability, ATPlite luminescence, 48 h; series mostly up to 57.5 µM
Summary of the method: as §1

Hek293T = test: as above; settings: Gynecologic cancer cell panel viability, ATPlite luminescence, 48 h, control line for the selectivity index; series mostly up to 57.5 µM
Summary of the method: as §1

JEG-3 = test: as above; settings: Gynecologic cancer cell panel viability, ATPlite luminescence, 48 h; series mostly up to 57.5 µM
Summary of the method: as §1

OV90 = test: as above; settings: Gynecologic cancer cell panel viability, ATPlite luminescence, 48 h; series mostly up to 57.5 µM
Summary of the method: as §1

PA-1 = test: as above; settings: Gynecologic cancer cell panel viability, ATPlite luminescence, 48 h; series mostly up to 57.5 µM
Summary of the method: as §1

Tov-21-G = test: as above; settings: Gynecologic cancer cell panel viability, ATPlite luminescence, 48 h; series mostly up to 57.5 µM
Summary of the method: as §1

Tov112D = test: as above; settings: Gynecologic cancer cell panel viability, ATPlite luminescence, 48 h; series mostly up to 57.5 µM
Summary of the method: as §1

[1] = Drug repurposing screens with cells derived from glioblastoma tumor samples (AID 1345199); settings: GBM patient neurospheres viability, ATP luminescence, 48 h; also: nearly all actives have a fitted effect of over 40% in size; also: potency is read from the fitted curve at half-maximal effect; as to activity, negative = cell killing: % is scaled to controls: 0 for no effect and ±100 for the full control effect
Summary of the method: (§2)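 Four patient lines of CD133+ GBM neurospheres were screened at several concentrations; hits were retested in those lines plus three slower-growing GBM lines, using 48-hour treatment and ATP-based viability.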

astro = test: as above; settings: viability, ATP luminescence, 48 h; series mostly up to 45.9 µM
Summary of the method: as §2

SKOV3 = test: Primary qHTS to identify gynecologic anti-cancer compounds using libraries of approved drugs and bioactive compounds (AID 1345084); settings: Gynecologic cancer cell panel viability, ATPlite luminescence, 48 h; series mostly up to 57.5 µM; also: nearly all actives have a fitted effect of over 55% in size; also: potency is read from the fitted curve at half-maximal effect; as to activity change, negative = cytotoxicity: % is scaled to controls: 0 for no effect and ±100 for the full control effect
Summary of the method: as §1

CAOV3 = test: as above; settings: Gynecologic cancer cell panel viability, ATPlite luminescence, 48 h; series mostly up to 57.5 µM
Summary of the method: as §1

[2] = molecular target: Nuclear receptor subfamily 1 group I member 2 (Rattus norvegicus) (UniProt Q9R1A7); test: qHTS assay for small molecule activators of the rat pregnane X receptor (rPXR) signaling pathway (AID 651751; call rule not given here; also: 0% is about no effect); settings: rPXR reporter cells, luciferase (One-Glo), 24 h
Chain of Nuclear receptor subfamily 1 group I member 2 (Rattus norvegicus) (Q9R1A7 whole entry, looked up): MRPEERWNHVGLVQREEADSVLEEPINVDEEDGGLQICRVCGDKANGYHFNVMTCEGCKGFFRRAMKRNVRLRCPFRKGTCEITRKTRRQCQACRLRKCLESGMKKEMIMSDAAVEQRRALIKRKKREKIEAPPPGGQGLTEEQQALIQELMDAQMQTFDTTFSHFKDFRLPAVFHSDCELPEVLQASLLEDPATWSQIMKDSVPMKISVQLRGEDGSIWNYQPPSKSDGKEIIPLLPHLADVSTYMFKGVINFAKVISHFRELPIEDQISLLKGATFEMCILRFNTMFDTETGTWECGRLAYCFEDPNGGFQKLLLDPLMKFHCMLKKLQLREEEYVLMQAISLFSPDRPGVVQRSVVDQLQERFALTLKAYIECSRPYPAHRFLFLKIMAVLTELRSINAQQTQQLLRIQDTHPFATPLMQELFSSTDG

[3] = at 45.9 µM (top of the series), tumour line B
[4] = at 45.9 µM (top of the series), tumour line D
[5] = at 46 µM (top of the series), tumour line A
[6] = at 46.1 µM (top of the series), tumour line C

CC(C)(C)NCC(O)c1ccc(O)c(CO)c1 (centres undefined)
inactive: Potency (WaGa) | Potency (C33A) | Potency (CASKI) | Potency (Es-2) | Potency (HeLa) | Potency (Hek293T) | Potency (JEG-3) | Potency (OV90) | Potency (PA-1) | Potency (Tov-21-G) | Potency (Tov112D) | activity, negative = cell killing [1, 3] -3.69% | activity, negative = cell killing [1, 4] -16.6% | activity, negative = cell killing [1, 5] -18.1% | activity, negative = cell killing [1, 6] -6.46% | Potency (astro)

Cc1ccnc(NS(=O)(=O)c2ccc(NC(=O)Nc3ccc(S(=O)(=O)Nc4nccc(C)n4)cc3)cc2)n1
inactive: Potency (WaGa) | Potency (C33A) | Potency (CASKI) | Potency (Es-2) | Potency (HeLa) | Potency (Hek293T) | Potency (JEG-3) | Potency (OV90) | Potency (PA-1) | Potency (SKOV3) | Potency (Tov-21-G) | Potency (Tov112D)

N=c1nc(N2CCCCC2)cc(N)n1O
inactive: Potency (WaGa) | Potency (C33A) | Potency (CAOV3) | Potency (Es-2) | Potency (HeLa) | Potency (Hek293T) | Potency (JEG-3) | Potency (OV90) | Potency (PA-1) | Potency (SKOV3) | Potency (Tov-21-G) | Potency (Tov112D) | activity, negative = cell killing [1, 3] -6.91% | activity, negative = cell killing [1, 4] -11% | activity, negative = cell killing [1, 5] -16.6% | Potency (astro)

Cc1[nH]c(=O)c(C#N)cc1-c1ccncc1
inactive: Potency (WaGa) | Potency (C33A) | Potency (CASKI) | Potency (Es-2) | Potency (HeLa) | Potency (Hek293T) | Potency (JEG-3) | Potency (OV90) | Potency (PA-1) | Potency (SKOV3) | Potency (Tov-21-G) | Potency (Tov112D) | activity, negative = cell killing [1, 3] -10.7% | activity, negative = cell killing [1, 4] 4.86% | activity, negative = cell killing [1, 5] -23.5% | activity, negative = cell killing [1, 6] 2.71% | activity, negative = cell killing ([1]; at 91.6 µM (top of the series), tumour line B) -14.8% | activity, negative = cell killing ([1]; at 91.6 µM (top of the series), tumour line D) 7.24% | activity, negative = cell killing ([1]; at 99.2 µM (top of the series), tumour line C) -28.5% | Potency (astro) | max response [2] 2.46%

CC(c1cc2ccccc2s1)N(O)C(N)=O (centres undefined)
inactive: Potency (WaGa) | Potency (C33A) | Potency (CASKI) | Potency (Es-2) | Potency (Hek293T) | Potency (JEG-3) | Potency (OV90) | Potency (PA-1) | Potency (SKOV3) | Potency (Tov-21-G) | Potency (Tov112D) | activity, negative = cell killing [1, 3] -3.78% | activity, negative = cell killing [1, 4] -20.5% | activity, negative = cell killing [1, 5] -18.2% | activity, negative = cell killing [1, 6] -18.9% | Potency (astro)

Cc1ccc(-n2nc(C(C)(C)C)cc2NC(=O)Nc2ccc(OCCN3CCOCC3)c3ccccc23)cc1
inactive: Potency (WaGa) | Potency (C33A) | Potency (CASKI) | Potency (Es-2) | Potency (HeLa) | Potency (Hek293T) | Potency (JEG-3) | Potency (OV90) | Potency (PA-1) | Potency (SKOV3) | Potency (Tov-21-G) | Potency (Tov112D) | activity, negative = cell killing [1, 3] 12.9% | activity, negative = cell killing [1, 4] -19.4% | activity, negative = cell killing [1, 6] -25.6%

NCCCC(N)(C(=O)O)C(F)F (centres undefined)
inactive: Potency (WaGa) | Potency (C33A) | Potency (CASKI) | Potency (Es-2) | Potency (HeLa) | Potency (Hek293T) | Potency (JEG-3) | Potency (OV90) | Potency (PA-1) | Potency (SKOV3) | Potency (Tov-21-G) | Potency (Tov112D) | activity, negative = cell killing [1, 3] -9.02% | activity, negative = cell killing [1, 4] 7.69% | activity, negative = cell killing [1, 5] -29.6% | activity, negative = cell killing [1, 6] -4.46% | Potency (astro)

CCN(CC)CCCC(C)Nc1ccnc2cc(Cl)ccc12 (centres undefined)
active: Potency (OV90) 5.62 µM | Potency ([1]; tumour line A) 15.8 µM
inactive: Potency (WaGa) | Potency (C33A) | activity change, negative = cytotoxicity (CASKI) -9.21% [at 11.6 µM] | Potency (Es-2) | Potency (HeLa) | Potency (Hek293T) | Potency (JEG-3) | Potency (PA-1) | Potency (SKOV3) | Potency (Tov-21-G) | Potency (Tov112D) | activity, negative = cell killing [1, 6] 3.03% | Potency (astro)

C#Cc1cccc(Nc2ncnc3cc(OCCOC)c(OCCOC)cc23)c1
active: Potency (WaGa) 29.6 µM | Potency (SKOV3) 10 µM
inactive: Potency (C33A) | Potency (CASKI) | Potency (Es-2) | Potency (HeLa) | Potency (Hek293T) | Potency (JEG-3) | Potency (OV90) | Potency (PA-1) | Potency (Tov112D)

CC1(C)Cc2c(-c3ccccc3)c(-c3ccc(Cl)cc3)c(CC(=O)O)n2C1
inactive: Potency (WaGa) | Potency (C33A) | Potency (CASKI) | Potency (Es-2) | Potency (HeLa) | Potency (JEG-3) | Potency (OV90) | Potency (PA-1) | Potency (SKOV3) | Potency (Tov112D)

C[C@]12CCC(=O)C=C1CC[C@@H]1[C@@H]2[C@@H](O)C[C@@]2(C)[C@H]1CC[C@]2(O)C(=O)CO
inactive: Potency (WaGa) | Potency (C33A) | Potency (CASKI) | Potency (Es-2) | Potency (HeLa) | Potency (Hek293T) | Potency (JEG-3) | Potency (PA-1) | Potency (Tov-21-G) | Potency (Tov112D)
